Our source for the composite z-score, composite Z-score and z-score values is PubChem BioAssay.

The target in one experiment is Albumin (Bos taurus) (UniProt P02769). The experiment is described as follows: compounds binding labelled BSA control protein – biochemical, small-molecule microarray, Alexa647 label, 635/667 nm fluorescence, artefact control for SMM control protein annotation, profiling panel (AID 1118).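 Also: score merges 667 nm emission intensity and signal-to-noise per printed compound spot.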 Particulars: BSA-A647 binding, fluorescence 635 nm, higher = more signal.
A short description of experiment [1]: probe aXIP binding to arrayed compounds – biochemical, NeuroSMM set, 635/667 nm fluorescence, primary screen (AID 1119).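 Also: probe is the protein aXip251-270 applied at 1 µg/mL to compound-printed slides; binding of probe to printed compounds measured as 667 nm fluorescence plus signal to noise.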 Particulars: small-molecule microarray, higher = more signal, called active from +8 up or from −8 down.
The nature of experiment [2]: probe aNOTCH3 binding on compound microarray – biochemical, small-molecule microarray, 635/667 nm fluorescence, primary screen (AID 1120).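 Also: probe is a biotin-tagged antibody raised against NOTCH3 rather than NOTCH3 protein; score merges spot fluorescence near 667 nm with spot signal to noise.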 Particulars: higher = more signal.
Experiment [3] can be described thus: probe aNOTCH2 binding on compound microarray – biochemical, small-molecule microarray, 635/667 nm fluorescence, primary screen (AID 1121).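 Also: score merges feature fluorescence read at 667 nm with its signal to noise.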 Conditions: higher = more signal.
In experiment [4] the target is Carbonic anhydrase 2 (Homo sapiens) (UniProt P00918). The experiment is described as follows: compounds binding carbonic anhydrase 2 – biochemical, small-molecule microarray, Alexa647-labelled CAII, profiling panel (AID 1122). Particulars: CAII-A647 binding fluorescence, higher = more signal.
Experiment [5] in a line: COS7 lysate on small-molecule microarray, probe aHis, 635 nm (AID 1123).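 Also: z-score combines 667nm fluorescence intensity with signal-to-noise per printed compound spot.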 Conditions: COS7 cell lysate, fluorescence, higher = more signal.
The nature of experiment [6]: probe aLAP1 signal on lysate-treated microarray – cell lysate, small-molecule microarray, COS7 lysate, primary screen (AID 1124).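 Also: lysate comes from COS7 cells expressing LAP1 and is applied at 0.3 µg/mL; score merges spot fluorescence near 667 nm with signal-to-noise over triplicate slides.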 Particulars: probe aLAP1, fluorescence, higher = more signal.
Another experiment concerns Sam68 (KHDRBS1). The experiment in a line: compounds binding KHDRBS1 protein – biochemical, small-molecule microarray, 635 nm fluorescence, primary screen (AID 1125).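 Also: score merges 667 nm channel intensity with signal to noise over triplicate slides.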 Conditions: higher = more signal.
Experiment [7] relates to Chordin-like protein 2 (CHRDL2). The experiment is described as follows: compounds binding chordin-like 2 – biochemical, small-molecule microarray, 635 nm fluorescence, primary screen (AID 1126).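 Also: printed compound slides probed with Chrdl2 protein at 4 µg/mL for 1 h at 4 C; score merges 667 nm emission intensity with signal to noise over three replicate slides.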 Conditions: fluorescence 635 nm, higher = more signal.
The target of experiment [8] is Concanavalin-A (Canavalia ensiformis) (UniProt P02866). The experiment is described as follows: compounds binding concanavalin A lectin – biochemical, small-molecule microarray, Alexa647 label, 635 nm, artefact control for SMM control protein annotation, primary screen (AID 1127).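 Also: z combines 667 nm emission intensity with signal-to-noise across three replicate slides.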 Conditions: ConA-A647 binding fluorescence, higher = more signal.
The nature of experiment [9]: compounds binding Alexa647 anti-His antibody – biochemical, small-molecule microarray, 635 nm fluorescence, artefact control for SMM control protein annotation, primary screen (AID 1128).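 Also: score merges feature fluorescence with signal-to-noise for each printed compound spot.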 Particulars: higher = more signal.
For experiment [10], the system named is Human papillomavirus type 1a E7 protein (residues 1-88). The experiment is described as follows: HPV1a E7 small-molecule binders, primary screen, biochemical, small-molecule microarray, residues 1-88, 635 nm (AID 1129). Particulars: small-molecule microarray binding, fluorescence 635 nm; higher = more signal.
Experiment [11] has as its target Focal adhesion kinase 1 (Homo sapiens) (UniProt Q05397). The experiment is described as follows: PTK2 protein binding on printed compound slides – biochemical, small-molecule microarray, 635/667 nm fluorescence, BSA, DTT, primary screen (AID 1130).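 Also: composite of spot emission at 667 nm and signal to noise over triplicate slides.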 Conditions: 635 nm fluorescence, higher = more signal.
Experiment [12] deals with Fibrinogen (Alexa647-labelled). The experiment is described as follows: Alexa647-fibrinogen binding to printed small molecules – biochemical, small-molecule microarray, 635/667 nm fluorescence, artefact control for SMM control-protein annotation, profiling panel (AID 1131).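 Also: z-score merges 667 nm fluorescence with per-spot signal-to-noise over triplicate slides.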 Particulars: fibrinogen-A647 binding fluorescence, higher = more signal.
The target in experiment [13] is Follistatin (Homo sapiens) (UniProt P19883). The experiment in a line: FST protein binding to printed compounds – biochemical, small-molecule microarray, 635/667 nm fluorescence, primary screen (AID 1132). Particulars: 635 nm fluorescence, higher = more signal.
The target of experiment [14] is Fibroblast growth factor 2 (Homo sapiens) (UniProt P09038). The experiment is described as follows: basic fibroblast growth factor binding to printed compounds – biochemical, small-molecule microarray, 635/667 nm fluorescence, primary screen (AID 1133). Particulars: FGF2, fluorescence 635/667, higher = more signal.
The nature of experiment [15]: JC-1 mitochondrial potential readout, lung cancer cells – cell-based, A549, JC-1 fluorescence, basal, 24 h, 100 nL, profiling panel (AID 1138).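 Also: A549 lung adenocarcinoma cells under basal conditions with no added stimulus; test concentration not given here.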 Particulars: higher = more signal.
Another experiment deals with Lefty1. The experiment is described as follows: Lefty1 protein binding to printed compounds – biochemical, small-molecule microarray, 635/667 nm fluorescence, primary screen (AID 1139). Conditions: fluorescence 635/667, higher = more signal.
Experiment [16] concerns wheat germ agglutinin (Triticum aestivum), Alexa647-labelled. The experiment is described as follows: Alexa647-WGA lectin binding to printed small molecules – biochemical, small-molecule microarray, 635/667 nm fluorescence, artefact control for SMM control-protein annotation, profiling panel (AID 1140).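 Also: score merges 667 nm feature emission with signal to noise over triplicate slides.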 Conditions: WGA-A647 binding, 635 nm fluorescence, higher = more signal.

Experiment [17] has as its target Luciferin 4-monooxygenase (Photinus pyralis) (UniProt P08659). The experiment is described as follows: inhibition of purified Photinus pyralis luciferase – biochemical, luminescence, purified enzyme, 2006 set, primary screen (AID 1141).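 Also: cell-free assay with purified firefly luciferase at 100 ng per well in PBS; test concentration not given here.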 Conditions: purified firefly luciferase, SteadyGlo luminescence, 30 min; higher = more signal, called active from +8 up or from −8 down.

Active and inactive are the calls of the source.

Chain of Fibroblast growth factor 2 (Homo sapiens) (P09038 whole entry, looked up): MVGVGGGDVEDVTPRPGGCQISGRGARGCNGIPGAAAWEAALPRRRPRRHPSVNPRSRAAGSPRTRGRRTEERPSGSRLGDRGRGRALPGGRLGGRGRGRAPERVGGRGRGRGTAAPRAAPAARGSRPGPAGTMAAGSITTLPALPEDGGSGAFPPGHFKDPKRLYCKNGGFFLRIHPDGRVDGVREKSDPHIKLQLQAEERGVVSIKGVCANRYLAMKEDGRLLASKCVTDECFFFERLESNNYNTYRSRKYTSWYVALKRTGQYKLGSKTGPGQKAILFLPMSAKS
Chain of Follistatin (Homo sapiens) (P19883 whole entry, looked up): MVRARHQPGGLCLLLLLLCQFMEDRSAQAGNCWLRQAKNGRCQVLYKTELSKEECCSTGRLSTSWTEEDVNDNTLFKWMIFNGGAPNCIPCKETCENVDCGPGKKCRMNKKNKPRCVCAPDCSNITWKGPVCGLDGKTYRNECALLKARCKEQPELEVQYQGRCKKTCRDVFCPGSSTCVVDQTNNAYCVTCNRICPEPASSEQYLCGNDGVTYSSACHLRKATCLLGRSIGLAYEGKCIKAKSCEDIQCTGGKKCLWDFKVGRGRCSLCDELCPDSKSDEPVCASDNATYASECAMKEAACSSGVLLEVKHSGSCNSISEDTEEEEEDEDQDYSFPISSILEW
Chain of Concanavalin-A (Canavalia ensiformis) (P02866 whole entry, looked up): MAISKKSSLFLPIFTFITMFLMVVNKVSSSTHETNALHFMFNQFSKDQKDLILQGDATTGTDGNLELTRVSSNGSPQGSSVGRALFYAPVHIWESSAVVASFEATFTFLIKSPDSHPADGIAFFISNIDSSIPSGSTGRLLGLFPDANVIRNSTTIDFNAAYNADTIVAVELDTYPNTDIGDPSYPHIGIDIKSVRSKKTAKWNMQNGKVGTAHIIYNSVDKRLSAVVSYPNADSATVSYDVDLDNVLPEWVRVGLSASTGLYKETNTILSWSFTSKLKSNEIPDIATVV
Chain of Albumin (Bos taurus) (P02769 whole entry, looked up): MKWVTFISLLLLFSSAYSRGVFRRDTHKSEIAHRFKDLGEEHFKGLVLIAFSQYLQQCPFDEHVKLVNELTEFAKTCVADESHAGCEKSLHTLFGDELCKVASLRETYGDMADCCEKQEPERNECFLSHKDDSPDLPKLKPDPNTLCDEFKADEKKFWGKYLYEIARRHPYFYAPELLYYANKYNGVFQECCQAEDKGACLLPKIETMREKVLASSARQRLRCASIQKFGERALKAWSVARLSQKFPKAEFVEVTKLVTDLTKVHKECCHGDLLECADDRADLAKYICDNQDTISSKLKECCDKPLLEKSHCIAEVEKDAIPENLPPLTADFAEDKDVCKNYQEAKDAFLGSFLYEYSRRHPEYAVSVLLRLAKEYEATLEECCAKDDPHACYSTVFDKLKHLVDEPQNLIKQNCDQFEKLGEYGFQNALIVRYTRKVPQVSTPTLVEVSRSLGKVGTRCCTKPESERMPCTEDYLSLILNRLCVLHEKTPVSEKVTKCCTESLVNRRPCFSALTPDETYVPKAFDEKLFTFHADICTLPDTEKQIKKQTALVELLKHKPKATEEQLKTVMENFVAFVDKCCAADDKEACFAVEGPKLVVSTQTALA
Chain of Focal adhesion kinase 1 (Homo sapiens) (Q05397 whole entry, looked up): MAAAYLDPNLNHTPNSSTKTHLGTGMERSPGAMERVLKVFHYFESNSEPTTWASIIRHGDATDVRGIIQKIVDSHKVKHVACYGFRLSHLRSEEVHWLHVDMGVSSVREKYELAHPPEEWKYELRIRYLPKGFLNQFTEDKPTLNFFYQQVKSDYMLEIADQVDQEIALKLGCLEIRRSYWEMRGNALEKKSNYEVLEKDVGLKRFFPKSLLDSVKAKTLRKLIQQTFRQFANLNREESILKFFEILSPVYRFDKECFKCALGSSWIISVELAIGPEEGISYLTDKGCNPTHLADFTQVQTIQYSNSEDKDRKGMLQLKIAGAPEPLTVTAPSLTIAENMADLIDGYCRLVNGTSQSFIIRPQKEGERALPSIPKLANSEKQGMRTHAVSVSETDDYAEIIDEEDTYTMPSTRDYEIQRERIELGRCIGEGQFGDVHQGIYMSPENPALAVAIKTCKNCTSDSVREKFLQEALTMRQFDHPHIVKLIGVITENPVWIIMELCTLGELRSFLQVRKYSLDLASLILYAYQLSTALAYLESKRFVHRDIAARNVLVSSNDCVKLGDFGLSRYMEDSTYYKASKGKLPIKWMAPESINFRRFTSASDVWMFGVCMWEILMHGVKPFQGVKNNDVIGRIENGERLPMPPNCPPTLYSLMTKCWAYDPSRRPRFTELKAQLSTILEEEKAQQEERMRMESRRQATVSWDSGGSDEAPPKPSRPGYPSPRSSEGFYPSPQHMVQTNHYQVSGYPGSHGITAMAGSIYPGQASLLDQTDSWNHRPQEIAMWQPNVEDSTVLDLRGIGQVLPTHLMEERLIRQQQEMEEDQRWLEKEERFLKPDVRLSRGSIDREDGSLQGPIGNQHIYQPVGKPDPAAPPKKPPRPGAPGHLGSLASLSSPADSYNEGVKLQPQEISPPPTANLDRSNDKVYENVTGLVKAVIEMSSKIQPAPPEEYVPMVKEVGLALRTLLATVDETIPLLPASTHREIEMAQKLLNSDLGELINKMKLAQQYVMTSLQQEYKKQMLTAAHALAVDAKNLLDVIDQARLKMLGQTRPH
Chain of Luciferin 4-monooxygenase (Photinus pyralis) (P08659 whole entry, looked up): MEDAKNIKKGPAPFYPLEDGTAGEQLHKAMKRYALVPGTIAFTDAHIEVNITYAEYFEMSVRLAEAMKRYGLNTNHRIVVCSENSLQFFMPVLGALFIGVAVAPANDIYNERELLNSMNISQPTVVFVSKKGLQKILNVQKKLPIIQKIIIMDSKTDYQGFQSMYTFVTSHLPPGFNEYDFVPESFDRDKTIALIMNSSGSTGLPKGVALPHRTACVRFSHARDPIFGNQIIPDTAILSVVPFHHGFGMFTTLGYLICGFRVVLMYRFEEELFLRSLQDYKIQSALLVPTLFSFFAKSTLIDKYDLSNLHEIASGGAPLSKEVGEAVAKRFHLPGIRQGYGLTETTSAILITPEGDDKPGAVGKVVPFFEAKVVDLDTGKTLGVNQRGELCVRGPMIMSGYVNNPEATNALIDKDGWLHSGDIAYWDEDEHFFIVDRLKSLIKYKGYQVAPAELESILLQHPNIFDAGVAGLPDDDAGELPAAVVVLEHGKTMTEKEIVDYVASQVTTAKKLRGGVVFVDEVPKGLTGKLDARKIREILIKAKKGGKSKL

For `COc1ccc([Si](C)(C)[C@H]2[C@H](CCO)O[C@@]3(C(=O)N(Cc4ccc(N5C(=O)c6ccccc6Oc6ccccc65)cc4)c4ccccc43)[C@@H]2C)cc1`, the composite z-score with Albumin (Bos taurus) was -0.0162; in experiment [2], -0.0212; in experiment [3], -0.204; in experiment [4] it was 0.0539; in experiment [5] it was 0.648; in [6], -0.299. In addition, the composite z-score in the experiment on Sam68 (KHDRBS1) is -0.652; in [7], -0.348; in [8], -0.352; in experiment [9] it was -0.486; in [10], -0.76; in experiment [11], -0.266. Further, the composite z-score in [12] was 0.348; in experiment [13], -1.14; in [14], -0.968; in the experiment with Lefty1, -0.865; in experiment [16], 0.0124. In addition, the composite Z-score in experiment [1] was -0.291 (inactive). Also, the z-score was 1.26 in [15] and -0.652 (inactive) in experiment [17].
For the compound `C=CCNC(=O)[C@@H]1[C@H]2C(=O)O[C@H](c3ccccc3)[C@H](c3ccccc3)N2[C@H](c2ccc(OCCO)cc2)[C@@]12C(=O)N(C(=O)OCCOC)c1ccc(C#CCCO)cc12`, the composite z-score was 0.474 with Albumin (Bos taurus); 0.0422 in experiment [2]; -0.0677 in [3]; 0.576 in experiment [4]; 1.23 in experiment [5]; 0.659 in [6]. Besides, the composite z-score with Sam68 (KHDRBS1) came out at 1.27; in [7] it was 0.528; in [8], 1.11; in [9], 0.32; in [10] it was 1.17; in [11], 1.12. Further, the composite z-score in experiment [12] was determined as 0.736; in experiment [13], 1.33; in experiment [14], 0.482; with Lefty1 it was 1.1; in experiment [16], 0.719. Also, the composite Z-score in experiment [1] is 0.365 (inactive). Besides, the z-score in experiment [15] was -0.295; in [17], -11.1 (active).
Regarding `CC(C)CNC(=O)[C@@]1(c2ccc([N+](=O)[O-])cc2)CC(=O)N(C2CCCCC2)[C@@H]1c1ccc(CO)cc1`, the composite z-score with Albumin (Bos taurus) is 0.819; in experiment [2], -0.191; in experiment [3], -0.123; in experiment [4], 0.714; in experiment [5], 2.05; in experiment [6] it was 0.571. Besides, the composite z-score in the experiment with Sam68 (KHDRBS1) was 0.244; in [7], 0.0971; in experiment [8], 0.213; in experiment [9], 1.91; in experiment [10], 1.23; in experiment [11], -0.0282. Besides, the composite z-score in [12] is 0.583; in [13], 0.536; in experiment [14], 1.04; in the experiment with Lefty1 it was -0.35; in [16], 0.29. Also, in experiment [1], the composite Z-score was 1.08 (inactive). The z-score in experiment [15] is 0.214; in experiment [17] it was -0.977 (inactive).
Regarding `Cc1ccc(C(C)CC(O)C2C=CC3C(=O)N(c4ccccc4)C(=O)C3N2Nc2ccc(C#N)cc2)o1` (stereo not given), the composite z-score with Albumin (Bos taurus) came out at 1; in experiment [2] it was 0.0744; in experiment [3] it was 0.115; in experiment [4], 0.707; in experiment [5], 3.21; in experiment [6], 0.825. For the same compound, the composite z-score is 1.29 in the experiment with Sam68 (KHDRBS1); -0.387 in experiment [7]; 1.16 in experiment [8]; 1.21 in experiment [9]; 1.24 in experiment [10]; 0.175 in [11]. The composite z-score was found to be 1.03 in experiment [12]; 1.24 in experiment [13]; 0.37 in [14]; 0.0143 in the experiment with Lefty1; 0.586 in experiment [16]. Moreover, the composite Z-score in experiment [1] is -0.102 (inactive). For the same compound, the figures for the z-score in [15] and in experiment [17] were 0.289 and -0.993 (inactive), respectively.
Regarding `CCCCC(=C=CC[C@H](O)c1ccc(OCCO)cc1)C[C@H](O)COCc1ccccc1`, the composite z-score with Albumin (Bos taurus) is -0.276; in experiment [2] it was -0.163; in experiment [3], -0.164; in experiment [4], 0.7; in [5] it was 1.19; in experiment [6], 0.271. For the same compound, the composite z-score in the experiment with Sam68 (KHDRBS1) was 0.549; in experiment [7], -0.371; in [8] it was -0.434; in experiment [9] it was 0.522; in experiment [10], 0.0648; in [11], 0.477. For the same compound, the composite z-score in experiment [12] was -0.56; in experiment [13], 0.163; in [14], 0.501; in the experiment on Lefty1 it was 0.235; in experiment [16] it was -0.0019. The composite Z-score in experiment [1] was 0.154 (inactive). Moreover, the z-score is 2.19 in [15] and -1.22 (inactive) in experiment [17].
On to `C=C[C@@H](C)[C@H](O)c1ccc(OCCO)cc1`, for which the composite z-score in the experiment with Albumin (Bos taurus) is 0.189; in [2], -0.529; in experiment [3] it was -0.206; in [4], 0.799; in [5] it was 0.28; in experiment [6], -0.343. Besides, the composite z-score in the experiment on Sam68 (KHDRBS1) is -0.885; in experiment [7], -0.49; in [8], -1.01; in experiment [9], 0.0123; in experiment [10], -0.535; in experiment [11], -0.232. The composite z-score in experiment [12] is -1.82; in [13] it was -0.808; in experiment [14], -0.994; in the experiment with Lefty1, -1.19; in [16], -0.858. Moreover, the composite Z-score in experiment [1] was 0.0275 (inactive). Moreover, the z-score was 0.41 in experiment [15] and -15.8 (active) in experiment [17].
